Test results published in PubChem BioAssay (EPA / NIEHS).
The source made the active and inactive calls. How the source made its calls: active means hit-call score of the fitted dose curve at least 0.9, where 1 is the maximum; inactive means score below 0.9.

How the values were obtained:
Conditions in all cases: mRNA level, 48 h; actives raise or lower the signal
[1] = read-out: sulfotransferase 2A1 (SULT2A1), SULT2A1 (gene 6822); experiment: LTEA_HepaRG_SULT2A1: Life Technologies and Expression Analysis (LTEA) Assay for sulfotransferase 2A1 (SULT2A1) using HepaRG (AID 2283531)
Summary of the method: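 Cells were plated and cultured 48 h, switched to serum-free induction medium, then dosed in duplicate for 48 h (8 concentrations, max 100 uM). RNA was isolated and SULT2A1 expression measured by qRT-PCR; gain or loss of signal fitted relative to DMSO.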

[2] = read-out: Transforming Growth Factor (TGFA), TGFA (gene 7039); experiment: LTEA_HepaRG_TGFA: Life Technologies and Expression Analysis (LTEA) Assay for Transforming Growth Factor (TGFA) using HepaRG (AID 2283532)
Summary of the method: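 TGFA transcript quantified by qRT-PCR (Fluidigm arrays) against three housekeeping genes, after 48 hours chemical treatment of HepaRG cells. Top concentration 100 uM with half-log dilutions, 8 points, duplicates, 0.5% DMSO.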

TIMP1, TIMP1 (gene 7076) = experiment: LTEA_HepaRG_TIMP1: Life Technologies and Expression Analysis (LTEA) Assay for TIMP1 using HepaRG (AID 2283534)
Summary of the method: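 We dosed human liver HepaRG cultures for 48 hours with up to 100 uM test chemical and measured TIMP1 expression by qRT-PCR. Activity in either direction is fitted relative to the 0.5% DMSO vehicle.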

[3] = read-out: Tumor necrosis factor receptor 1 (TNFRSF1A), TNFRSF1A (gene 7132); experiment: LTEA_HepaRG_TNFRSF1A: Life Technologies and Expression Analysis (LTEA) Assay for Tumor necrosis factor receptor 1 (TNFRSF1A) using HepaRG (AID 2283535)
Summary of the method: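 Expression of TNFRSF1A in human HepaRG liver cells was measured by qRT-PCR 48 h after chemical dosing (maximum 100 uM). Bidirectional curve fitting used 0.5% DMSO as baseline.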

[4] = read-out: Thyroid Hormone Responsive (THRSP), THRSP (gene 7069); experiment: LTEA_HepaRG_THRSP: Life Technologies and Expression Analysis (LTEA) Assay for Thyroid Hormone Responsive (THRSP) using HepaRG (AID 2283536)
Summary of the method: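 THRSP transcript quantified by Fluidigm qRT-PCR against three housekeeping genes after 48 h chemical exposure of HepaRG cells in serum-free induction medium; eight-point half-log series, top 100 uM, 0.5% DMSO vehicle, duplicate wells.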

[5] = read-out: Cellular tumor antigen p53 (Homo sapiens) (UniProt P04637); experiment: LTEA_HepaRG_TP53: Life Technologies and Expression Analysis (LTEA) Assay for Tumor Protein P53 (TP53) using HepaRG (AID 2283537)
Summary of the method: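 HepaRG, 48 h exposure, top 100 uM, half-log 8-point, 0.5% DMSO vehicle, duplicates. Read: TP53 mRNA by TaqMan qRT-PCR, normalised to ACTB/GAPDH/POLR2A; bidirectional fit vs DMSO.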

[6] = read-out: UDP glucuronosyltransferase (UGT1A6), UGT1A6 (gene 54578); experiment: LTEA_HepaRG_UGT1A6: Life Technologies and Expression Analysis (LTEA) Assay for UDP glucuronosyltransferase (UGT1A6) using HepaRG (AID 2283539)
Summary of the method: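 Endpoint is UGT1A6 transcript induction or loss in a human liver cell line, quantified by TaqMan qRT-PCR 48 h after dosing. Concentrations ran from 100 uM downward in half-log steps in 0.5% DMSO; activity was fitted in both directions versus vehicle.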

[7] = read-out: X-box binding protein 1 (XBP1), XBP1 (gene 7494); experiment: LTEA_HepaRG_XBP1: Life Technologies and Expression Analysis (LTEA) Assay for X-box binding protein 1 (XBP1) using HepaRG (AID 2283540)
Summary of the method: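 Human HepaRG monolayers receive test chemical for 48 h across an eight-point half-log series starting at 100 uM. XBP1 mRNA gain or loss is scored against DMSO by qRT-PCR.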

[8] = read-out: Transforming Growth Factor (TGFB1), TGFB1 (gene 7040); experiment: LTEA_HepaRG_TGFB1: Life Technologies and Expression Analysis (LTEA) Assay for Transforming Growth Factor (TGFB1) Transporter using HepaRG (AID 2283533)
Summary of the method: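 Expression change of TGFB1 in human HepaRG cells is measured after a 48 h chemical exposure, up to 100 uM in 0.5% DMSO vehicle. Curves are fitted in both directions relative to the DMSO baseline.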

[9] = read-out: UDP glucuronosyltransferase (UGT1A1), UGT1A1 (gene 54658); experiment: LTEA_HepaRG_UGT1A1: Life Technologies and Expression Analysis (LTEA) Assay for UDP glucuronosyltransferase (UGT1A1) using HepaRG (AID 2283538)
Summary of the method: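 UGT1A1 transcript level, measured by qRT-PCR with three housekeeping genes for normalization, after 48 h treatment of human HepaRG cells (0.5% DMSO, duplicates, up to 100 uM, half-log steps, 8 points). Curves fit both directions against DMSO baseline.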

Measured: AC50

Sequence of Cellular tumor antigen p53 (Homo sapiens) (P04637 whole entry, looked up): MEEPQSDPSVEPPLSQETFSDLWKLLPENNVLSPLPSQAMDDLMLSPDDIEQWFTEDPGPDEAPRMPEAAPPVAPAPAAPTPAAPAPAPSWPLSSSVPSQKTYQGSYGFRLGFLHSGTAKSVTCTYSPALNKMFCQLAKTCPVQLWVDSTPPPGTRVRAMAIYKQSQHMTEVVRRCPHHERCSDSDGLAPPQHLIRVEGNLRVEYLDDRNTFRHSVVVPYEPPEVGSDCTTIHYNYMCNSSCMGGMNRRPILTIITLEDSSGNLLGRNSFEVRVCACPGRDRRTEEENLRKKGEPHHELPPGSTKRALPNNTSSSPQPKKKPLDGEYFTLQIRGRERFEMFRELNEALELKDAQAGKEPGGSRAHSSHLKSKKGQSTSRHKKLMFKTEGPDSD

c1ccc2ccccc2c1
not listed: [8] | [9]
inactive: all other assays above

CCCCCCCCCCCC[N+](C)(C)C
active: [1] 93.5 µM | [2] 77 µM | TIMP1, TIMP1 (gene 7076) 83.4 µM | [5] 81.9 µM | [6] 89.9 µM
inactive: [3] | [4] | [7]

CC(O)CC(C)(C)O (centres undefined)
inactive: all assays above

Cc1cc(F)ccc1-c1cc(N2CC[C@@H](O)[C@H]2CO)ncc1N(C)C(=O)C(C)(C)c1cc(C(F)(F)F)cc(C(F)(F)F)c1
active: [2] 23.6 µM | [8] 19.3 µM | [4] 20.6 µM | [5] 19.9 µM | [9] 23 µM
inactive: TIMP1, TIMP1 (gene 7076) | [3] | [6] | [7]

CCOC(=O)O[C@H](C)OC(=O)c1ccc2c(c1)cc(C(=O)NC1CCN(C(C)C)CC1)n2Cc1cc(-c2ccc(Cl)s2)on1
active: [4] 16 µM
not listed: [1]
inactive: all other assays above

COc1cc(C(=O)NC2CCN(C)CC2)ccc1Nc1ncc2c(n1)N(C1CCCC1)CC(F)(F)C(=O)N2C
active: [1] 11.6 µM | [8] 3.64 µM | TIMP1, TIMP1 (gene 7076) 11.9 µM | [3] 4.65 µM | [4] 0.923 µM | [5] 8 µM | [6] 8.85 µM | [7] 10.8 µM
inactive: [2]

CN(C)C(=O)C1(N2CCCCC2)CCN(CC[C@@]2(c3ccc(Cl)c(Cl)c3)CN(C(=O)c3ccccc3)CCO2)CC1
active: [1] 23.3 µM | TIMP1, TIMP1 (gene 7076) 17.4 µM | [3] 27.5 µM | [4] 24.2 µM | [5] 47.2 µM | [9] 27.6 µM | [6] 25.7 µM
inactive: [2] | [7]

Cc1ccc2oc(CN(Cc3ccccc3)C(=O)Nc3c(F)cc(F)cc3F)c(-c3ccc(Cl)cc3)c2c1
active: [5] 44.2 µM
not listed: [9]
inactive: all other assays above

C[C@]12CC[C@@H]3c4ccc(O)cc4CC[C@H]3[C@@H]1CCC2=O
active: [9] 5.13 µM
not listed: [5]
inactive: all other assays above

O=c1ccc2ccccc2o1
not listed: [8] | [9]
inactive: all other assays above

CC1(C)NC(=O)N(c2ccc([N+](=O)[O-])c(C(F)(F)F)c2)C1=O
active: [1] 84.1 µM | [2] 50 µM | [5] 78.2 µM
not listed: [8]
inactive: all other assays above

CC1=CC(=O)/C(=C(/C)O)C(=O)O1
not listed: [8] | [9]
inactive: all other assays above

COCC(C)OCC(C)OCC(C)O (centres undefined)
not listed: [9]
inactive: all other assays above

Clc1cc(Cl)c2c(c1)N=C1CCCCCN1C2
inactive: all assays above

Cc1occc1C(=O)Nc1ccc(C(=O)N2CCC(F)(F)/C(=C\C(=O)N3CCC(N4CCCCC4)CC3)c3ccccc32)cc1
active: [9] 54.3 µM
inactive: all other assays above

O=CCCCC=O
not listed: [8]
inactive: all other assays above

Cc1cc2c(cc1C(F)(F)F)N(C(=O)Nc1ccc(Oc3cccnc3C)nc1)CC2
inactive: [1] | [2] | [4] | [7]
active: TIMP1, TIMP1 (gene 7076) 83 µM | [3] 73.6 µM | [5] 75 µM | [9] 81.4 µM | [6] 76.1 µM

COc1cccc([C@H](O)C2CCN(CCc3ccc(F)cc3)CC2)c1OC
not listed: [8]
inactive: all other assays above

CN1C(=O)N(c2ccccc2Br)Cc2cnc(Nc3ccc4c(c3)OCC(CO)O4)nc21 (centres undefined)
active: [1] 81.1 µM | TIMP1, TIMP1 (gene 7076) 11.9 µM | [3] 83.7 µM | [6] 81.5 µM
inactive: [2] | [4] | [5] | [7]

Oc1ccc2ccccc2c1
not listed: [1]
inactive: all other assays above

O=C1O[C@H]([C@@H](O)CO)C(O)=C1O
not listed: [7] | [8]
inactive: all other assays above

CCN(Cc1cccc(S(=O)(=O)O)c1)c1ccc(C(=C2C=CC(=[N+](CC)Cc3cccc(S(=O)(=O)O)c3)C=C2)c2ccccc2S(=O)(=O)[O-])cc1
not listed: [9]
inactive: all other assays above

CCCCCCCCN(C)CCCCCCCC
not listed: [8] | [9]
inactive: all other assays above

Cc1ccc(C(C)C)cc1
inactive: all assays above

Cc1c2ccccc2c(C)c2c1ccc1ccccc12
active: [1] 71.1 µM | [2] 63.3 µM | [4] 75.4 µM | [5] 54.1 µM | [6] 35 µM
inactive: TIMP1, TIMP1 (gene 7076) | [3] | [7]

CCCCCCCCOc1ccc(C(=O)c2ccccc2)c(O)c1
active: [9] 20.4 µM
inactive: all other assays above

O=C(O)c1ccccc1-n1cc(C(=O)O)c(=O)c2cc(Nc3c(F)cc(F)cc3Cl)c(Cl)cc21
active: [3] 0.0319 µM | [6] 0.0904 µM
not listed: [9]
inactive: all other assays above

CCO[Si](CCCNC(N)=O)(OCC)OCC
not listed: [8]
inactive: all other assays above

O=C1c2ccccc2C(=O)N1CCc1noc(-c2ccc(CN3CCCCCC3)s2)n1
not listed: [9]
inactive: all other assays above

CC[C@@H]1C[C@H](N(Cc2cc(C(F)(F)F)cc(C(F)(F)F)c2)C(C)=O)c2cc(C(F)(F)F)ccc2N1C(=O)OC(C)C
not listed: [9]
inactive: all other assays above

CC/C(=C(/CC)c1ccc(O)cc1)c1ccc(O)cc1
inactive: TIMP1, TIMP1 (gene 7076) | [5]
active: [1] 93.7 µM | [2] 81.3 µM | [8] 90.8 µM | [3] 93.8 µM | [4] 21.7 µM | [9] 93.9 µM | [6] 76.7 µM | [7] 89.9 µM

O=C(Nc1ccc(Cl)cc1)Nc1ccc(Cl)c(Cl)c1
inactive: [4]
active: [1] 22.7 µM | [2] 25.5 µM | [8] 24.4 µM | TIMP1, TIMP1 (gene 7076) 16 µM | [3] 13.1 µM | [5] 12.4 µM | [6] 13.5 µM | [7] 17.2 µM

CC(C)(C)c1cc(/C=C2\SC(N)=NC2=O)cc(C(C)(C)C)c1O
inactive: [4] | [5] | [7]
active: [1] 93.6 µM | [2] 22.6 µM | TIMP1, TIMP1 (gene 7076) 33.8 µM | [3] 15.8 µM | [9] 93.5 µM | [6] 22.1 µM

Oc1ccccc1
not listed: [8]
inactive: all other assays above

NCc1cccc(C2CCN(C(=O)c3ccc(C#Cc4ccccc4F)o3)CC2)c1
active: [1] 92.9 µM | TIMP1, TIMP1 (gene 7076) 85.9 µM | [3] 91.9 µM | [4] 83.9 µM | [9] 86.3 µM | [6] 93.1 µM
inactive: [2] | [8] | [5] | [7]
